From PubChem BioAssay (EPA / NIEHS)
Records with an inconclusive call do not appear. Activity calls are given as the source filed them. Rule for the calls: active = hit-call score of the fitted dose curve at least 0.9, where 1 is the maximum; inconclusive = response in the unintended direction; inactive = score below 0.9.

Read-out: ABC Transporter (ABCB1), ABCB1 (gene 5243)
Experiment: CLD_ABCB1_6hr: CellzDirect (CLD) Gene Expression Assay for ABC Transporter (ABCB1) at 6 hours (AID 2283659);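 note: hits raise ABCB1 transcript above the DMSO vehicle baseline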
Protocol: CLD_6hr is a cell-based, multiplexed-readout assay that uses hepatocyte, a human liver primary cell, with measurements taken at 6 hours after chemical dosing in a 96-well plate.CLD_ABCB1_6hr is one of 16 assay component(s) measured or calculated from the CLD_6hr assay. It is designed to make measurements of mRNA induction, a form of inducible reporter, as detected with chemiluminescence signals by Quantitative Nuclease Protection Assay (qNPA) technology.Data from the assay component CLD_ABCB1_6hr was analyzed at the endpoint, CLD_ABCB1_6hr, in the positive analysis fitting direction relative to DMSO as the negative control and baseline of activity. Using a type of inducible reporter, gain-of-signal activity can be used to understand changes in the reporter gene as they relate to the gene ABCB1. Furthermore, this assay endpoint can be referred to as a primary readout. To generalize the intended target to other relatable targets, this assay endpoint is annotated to the transporter intended target family, where subfamily is ABC transporter.
Human hepatocyte cultures were treated daily for two consecutive days with fresh dosing solutions containing appropriate concentrations of the 320 ToxCast chemicals (chemical identities were blinded to CellzDirect and other ToxCast collaborators), vehicle control (0.2% DMSO), and positive control inducers as summarized in Table 1. Due to the large number of treatment groups and chemicals examined, the ToxCast chemicals were divided into two groups (spanning two independent cultures of hepatocytes from separate donor preparations (Hu778: ToxCast plates 1 and 2; Hu776: ToxCast plates 3 and 4). Each preparation of human hepatocyte cultures was treated with respective vehicle control, medium only control, set of six positive controls/reference chemicals for the five hepatic receptor pathways, and a subset of eight of the ToxCast chemicals (indoxacarb, pyrithiobac-sodium, norflurazon, cyhalofop-butyl, methomyl, thiram, acetochlor, and propiconazole). These replicate data, coupled with internal replicates designed within the blinded ToxCast chemical library, provided additional data to evaluate interindividual differences between hepatocyte preparations and their potential impact on chemical profiles.Cell morphology and integrity were evaluated using phase-contrast microscopy as an indicator of hepatocyte cell health (Tyson & Green, 1987). Cultures for each treatment group (i.e., media, vehicle [0.2% DMSO], positive control inducers [multiple concentrations], and the ToxCast chemicals [multiple concentrations]) were observed and cell morphology was assessed relative to vehicle control cultures at each harvest time point (0, 6, 24, or 48 h). […] Images were evaluated at the conclusion of the study to assess changes in cell integrity and account for the effects of chemical exposure on uncharacteristic changes in concentration-dependent gene expression profiles. The results from these determinations of apparent cytotoxicity were annotated (yes/no) alongside the corresponding qNPA data for reference.At the conclusion of each treatment period, hepatocyte cultures (96-well) were washed with 1 volume of HBSS, lysed by addition of 25 ul ArrayPlate lysis buffer (HTG, Tucson, AZ), and 70 ul/well of Denaturation Oil, denatured by incubation at 95C for 10 min, and frozen at approximately -70C until analysis by nuclease protection assay (qNPA) (Roberts et al., 2007). For qNPA analysis, cell lysates were thawed at 50C for approximately 30 min, qNPA probes were added, and samples were incubated at 95C for 10 min to begin the detection process by denaturing the target RNA, dissociating the duplexes and secondary structure hybridization. At the conclusion of the hybridization period, S1 nuclease reagent was added to each sample to digest all nonprotected nucleotides at 50C for 60-90 min. […]

SMILES	outcome
O=C(O)C(F)(F)C(F)(F)C(F)(F)C(F)(F)C(F)(F)C(F)(F)C(F)(F)F	inactive
COP(=O)(OC)OC=C(Cl)Cl	inactive
CC(C)(C)C(O)/C(=C\c1ccc(Cl)cc1Cl)n1cncn1 (stereo not given)	inactive
O=S1OCC2C(CO1)C1(Cl)C(Cl)=C(Cl)C2(Cl)C1(Cl)Cl (stereo not given)	inactive
COC(=O)c1ccccc1S(=O)(=O)NC(=O)Nc1nc(C)nc(OC)n1	inactive
N#CN	inactive
CCC(C)(C)C(=O)OC1=C(c2ccc(Cl)cc2Cl)C(=O)OC12CCCCC2	inactive
CC(C)(C)C(O)C(Oc1ccc(Cl)cc1)n1cncn1 (stereo not given)	inactive
CCCN(CCC)c1c([N+](=O)[O-])cc(C(F)(F)F)cc1[N+](=O)[O-]	inactive
CC[C@H](C)[C@H]1O[C@]2(C=C[C@@H]1C)C[C@@H]1C[C@@H](C/C=C(\C)[C@@H](O[C@H]3C[C@H](OC)[C@@H](O[C@H]4C[C@H](OC)[C@@H](O)[C@H](C)O4)[C@H](C)O3)[C@@H](C)/C=C/C=C3\CO[C@@H]4[C@H](O)C(C)=C[C@@H](C(=O)O1)[C@]34O)O2 (tested in a mixture with another compound)	inactive
Cc1[nH]c(=O)n(C(C)(C)C)c(=O)c1Cl	inactive
O=[N+]([O-])/N=C1\NCCN1Cc1ccc(Cl)nc1	inactive
O=C(O)CCCOc1ccc(Cl)cc1Cl	inactive
Clc1ccccc1-c1nnc(-c2ccccc2Cl)nn1	inactive
CCOC1Oc2ccc(OS(C)(=O)=O)cc2C1(C)C (stereo not given)	inactive
C#CCN1C(=O)COc2cc(F)c(N3C(=O)C4=C(CCCC4)C3=O)cc21	inactive
C[C@H]1[C@H](c2ccc(Cl)cc2)SC(=O)N1C(=O)NC1CCCCC1	inactive
CCc1ccc(C(=O)NN(C(=O)c2cc(C)cc(C)c2)C(C)(C)C)cc1	inactive
Oc1ccc(Cl)cc1Cc1ccccc1	inactive
CC(C)OC(=O)Nc1cccc(Cl)c1	inactive

SMILES	outcome
OCCOc1ccccc1	inactive
CC1(C)C(C=C(Cl)Cl)C1C(=O)OC(C#N)c1ccc(F)c(Oc2ccccc2)c1 (stereo not given)	inactive
CCN(CC)C(=O)SCc1ccc(Cl)cc1	inactive
CN1CSC(=S)N(C)C1	inactive
CCOCN(C(=O)CCl)c1c(C)cccc1CC	inactive
O=[N+]([O-])c1c(Cl)c(Cl)c(Cl)c(Cl)c1Cl	inactive
O=C(NC(=O)c1c(F)cccc1F)Nc1ccc(OC(F)(F)C(F)OC(F)(F)F)c(Cl)c1 (stereo not given)	inactive
CCC(C)(NC(=O)c1cc(Cl)c(C)c(Cl)c1)C(=O)CCl (stereo not given)	inactive
COP(=S)(OC)Oc1ccc([N+](=O)[O-])cc1	inactive
CCS(=O)(=O)c1cccnc1S(=O)(=O)NC(=O)Nc1nc(OC)cc(OC)n1	inactive
O=C1c2ccccc2C(=O)N1SC(Cl)(Cl)Cl	inactive
COC(=O)c1ccccc1CS(=O)(=O)NC(=O)Nc1nc(OC)cc(OC)n1	inactive
Oc1cc(Cl)ccc1Oc1ccc(Cl)cc1Cl	inactive
CCC(C)Nc1c([N+](=O)[O-])cc(C(C)(C)C)cc1[N+](=O)[O-] (stereo not given)	inactive
CNC(=O)/C=C(\C)OP(=O)(OC)OC	inactive
COc1cc(OC)nc(NC(=O)NS(=O)(=O)c2cc(NC=O)ccc2C(=O)N(C)C)n1	inactive
CCCN(CCOc1c(Cl)cc(Cl)cc1Cl)C(=O)n1ccnc1	inactive
ClC1C(Cl)C(Cl)C(Cl)C(Cl)C1Cl (stereo not given)	inactive
CC(C)N(C(=O)COc1nnc(C(F)(F)F)s1)c1ccc(F)cc1	inactive
CNC(=O)Oc1ccccc1OC(C)C	inactive
